# DT40 TDP1 CPT = DT40-hTDP1 cell growth loss with CPT; chicken DT40 Tdp1-/-;hTDP1 cells + 20 nM CPT, ATP luminescence, 48 h; Potency, µM (doses to about 46.2 µM), actives largely listed as inhibitors; 420,000 tested, 12% active; AID 686979; note: nearly all actives have a fitted effect of over 55% in size
#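 Cell growth measured by CellTiter-Glo luminescence after a minimum 48 h, 37 C compound exposure with 20 nM CPT in Tdp1-knockout DT40 cells stably expressing hTDP1, seeded 400/well; qHTS titration format.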
# DRD3 agonist = D3 dopamine receptor (human) agonism. P35462. D3R DiscoveRx beta-arrestin cells, luminescence, 90 min. max activation, %. 410,000 tested, 0.58% active. AID 652048; in the data active = max activation above about 30%
# Target sequence (P35462 whole entry, looked up): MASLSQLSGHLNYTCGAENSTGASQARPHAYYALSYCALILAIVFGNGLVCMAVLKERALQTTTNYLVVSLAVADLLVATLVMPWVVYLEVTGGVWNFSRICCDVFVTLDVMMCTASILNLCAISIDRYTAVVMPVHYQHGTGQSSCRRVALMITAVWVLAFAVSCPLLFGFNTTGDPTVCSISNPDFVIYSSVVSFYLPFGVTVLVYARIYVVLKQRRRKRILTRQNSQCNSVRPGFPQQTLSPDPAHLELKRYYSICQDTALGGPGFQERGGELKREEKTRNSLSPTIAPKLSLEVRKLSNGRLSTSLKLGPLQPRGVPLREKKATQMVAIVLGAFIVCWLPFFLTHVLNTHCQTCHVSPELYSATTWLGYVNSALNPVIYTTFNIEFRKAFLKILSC
#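 Cells at 1500/well, incubated overnight, then treated with pinned compounds (dopamine as control) for 90 min at 37 degrees C. DiscoveRx reagent added for 30 - 60 minutes at room temperature; luminescence read.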
# IL1B secr inh = inflammasome signaling inhibition, IL-1 beta readout | AID 743279 | THP-1 LPS/ATP IL-1B secretion, AlphaLISA, 16 h; stronger effect = lower value | 360,000 tested, 4.7% active | activity change, % at 57.5 µM; in the data active = activity change below about -50%; inconclusive = mostly about -30% to -49%
#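 Secreted IL-1B measured by AlphaLISA bead assay after 16 h compound exposure of THP-1 cells; compounds (final up to 57.5 uM) added 1 h before LPS (250 ng/mL) and ATP (1.25 mM) stimulation; lower signal means less secretion.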
# DT40 TDP1 no CPT = qHTS for Inhibitors of human tyrosyl-DNA phosphodiesterase 1 (TDP1): qHTS in cells in absence of CPT | Potency, µM (top dose mostly 46.2 µM), actives largely listed as inhibitors | 420,000 tested, 15% active | DT40 Tdp1-/- hTDP1 cells, no CPT, ATP luminescence, 48 h; note: nearly all actives have a fitted effect of over 55% in size
#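 Chicken DT40 Tdp1-/- cells stably complemented with human TDP1 were seeded at 400 cells/well with DMSO in place of 20 nM camptothecin. After compound pinning, cells grew at least 48 hr at 37 °C; viability read by CellTiter-Glo luminescence.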
# ClpP mod = qHTS Assay for Activators of ClpP; purified B. subtilis ClpP, FRET peptide cleavage, 20 min; 340,000 tested, 1.9% active; Potency, µM (doses to about 57.5 µM); AID 651965, 2013; active = well fitted falling curve with a large enough effect; inconclusive = small, poorly fitted or top-dose-only effect; inactive = no such curve, though single readings can be large or run the other way; note: the source files actives as falling curves though it sought activators and does not explain the sign; nearly all actives have a fitted effect of over 65% in size
# Target sequence (P80244 whole entry, looked up): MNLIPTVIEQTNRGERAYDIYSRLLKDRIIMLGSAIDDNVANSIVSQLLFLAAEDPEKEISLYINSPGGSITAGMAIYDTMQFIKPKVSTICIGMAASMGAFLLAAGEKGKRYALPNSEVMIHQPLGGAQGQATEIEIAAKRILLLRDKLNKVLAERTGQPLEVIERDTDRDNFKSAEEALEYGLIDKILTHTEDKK
#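 Purified B. subtilis ClpP, 10 microg/mL final in Tris/HCl pH8 with KCl, BSA, glycerol and Tween-20, cleaved an Abz/nitrotyrosine-quenched decapeptide. Fluorescence (ex 320, em 430) was read at 0 and 20 min at room temperature. Delta was normalized to 5.8 microM ADEP and DMSO/no-enzyme controls.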
# DRD3 antagonist = blocks the human D3 dopamine receptor; P35462; D3R cells, DiscoveRx beta-arrestin luminescence, antagonist mode; stronger effect = lower value; max response, negative = inhibition, %; 360,000 tested, 2.5% active; AID 652054; in the data active = max response below about -50%; inconclusive = no clear call, values can overlap the other calls
#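 Cells plated overnight at 1500 cells/well, then exposed to library compounds with dopamine controls for 90 minutes at 37 degrees C. DiscoveRx reagent added for 30–60 minutes at room temperature; luminescence read, quantitative HTS format.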
# Hits are given with their value; – = inactive; ? = inconclusive; · = no result shown. This is a sample that favours compounds with a hit; in the whole collection about 21% have one here. Unless noted, calls come from the whole dose curve; as a rule, active = well fitted inhibition curve with a large enough effect; inconclusive = small, poorly fitted or top-dose-only effect; inactive = flat fitted curve, though single readings scatter.
SMILES,DT40 TDP1 CPT,DRD3 agonist,IL1B secr inh,DT40 TDP1 no CPT,ClpP mod,DRD3 antagonist
Cc1csc(NC(=O)CSc2nc3nc(C)cc(C)n3n2)n1,–,–,–,–,–,–
Cc1ccc(S(=O)(=O)NNC(=O)Nc2ccc([N+](=O)[O-])cc2)c(C)c1,?,–,–,?,–,–
Cc1cccnc1C(NC(=O)C1CCN(CCOc2ccc(Cl)cc2Cl)CC1)c1ccc(Cl)cc1 (configuration not stated),12µM,41,?,7.3µM,–,–
O=C1NC(Cc2ccccc2)c2nc3cc(F)c(F)cc3c(=O)n2-c2cc3ccccc3cc21 (configuration not stated),23µM,–,–,18µM,–,–
C=CCN1C(=O)c2ccccc2NC1c1cc(Br)cs1 (configuration not stated),–,–,–,–,·,–
COc1ccc(/C=C2\CCCC3C2=NN(C(=O)CSc2ncn[nH]2)C3c2ccc(OC)cc2)cc1 (configuration not stated),18µM,–,-85,23µM,–,–
O=c1[nH]c(C2CCN(S(=O)(=O)c3ccc(C(F)(F)F)cc3)CC2)nc2c1nnn2Cc1ccc(F)cc1,?,–,-57,?,–,–
COc1ccc(C(=O)N(Cc2ccc(N(C)C)cc2)CC2CCCO2)cc1 (configuration not stated),?,–,·,–,–,·
Cc1ccc(S(=O)(=O)N2CCC(C(=O)Nc3ccc(S(=O)(=O)N4CCCC4)cc3)CC2)cc1,?,–,–,15µM,–,–
OC(CNCC1COc2ccccc2O1)COc1ccccc1F (configuration not stated),–,–,–,–,·,-78
O=c1c2oc3ccccc3c2n(Cc2cccc(F)c2)c(=O)n1Cc1ccco1,?,–,·,?,–,·
Fc1cccc(Cc2c(-c3ccc(Cl)cc3)nc3ccc(Br)cn23)c1,?,–,?,16.4µM,–,–
Cc1ccc2[nH]c(=O)c(N3CCOCC3)c(-c3ccccc3)c2c1,?,33,–,?,–,–
COc1ccccc1Nc1nc(C)nc2c1oc1ccccc12,15µM,–,–,9.2µM,·,–
CSCCC(NC(=O)COc1ccccc1)C(=O)N(C)CC(=O)Nc1c(C)cccc1C (configuration not stated),–,–,–,–,·,–
Cc1ccccc1S(=O)(=O)Cc1ccc(C(=O)NCCCN2CCCC(C)C2)o1 (configuration not stated),–,–,–,–,–,–
O=C(/C=C/c1ccco1)NC(=S)NNC(=O)c1ccco1,16µM,–,–,21µM,–,-84
COc1ccc(NC(=O)/C(C#N)=C\c2ccc(N3CCOCC3)o2)cc1,?,–,–,21µM,·,–
CSc1nc(SCC(=O)O)c2sc3nc(-c4ccccc4)c4c(c3c2n1)CCC4,–,–,–,?,–,–
Brc1ccccc1Cn1cnc2ccccc21,?,–,–,21µM,–,–
Cc1nn2c(C)c(C(=O)NC(C)c3ccccc3)cnc2c1-c1ccc(F)cc1 (configuration not stated),–,–,·,?,–,·
CCOc1ccc(N(CC(=O)NN=C2CCN(C)CC2)S(=O)(=O)c2ccc(Br)cc2)cc1,?,–,–,–,–,?
CC(C(=O)Nc1ccccn1)N1C(=O)c2ccccc2S1(=O)=O (configuration not stated),–,–,–,–,–,–
Cc1ccc(Nc2nnc(SCC(=O)Nc3cc(C(=O)O)ccc3C)s2)c(C)c1,–,–,–,–,–,–
CN(Cc1cccc(F)c1)C(=O)c1cccc(S(=O)(=O)N2CCN(Cc3ccccc3)CC2)c1,?,–,–,?,–,–
SMILES,DT40 TDP1 CPT,DRD3 agonist,IL1B secr inh,DT40 TDP1 no CPT,ClpP mod,DRD3 antagonist
CCOc1cc(Br)ccc1S(=O)(=O)N1CC(C)OC(C)C1 (configuration not stated),26µM,–,–,?,–,–
COCCCNC(=O)c1cnc2c(-c3ccc(F)cc3)c(C)nn2c1C,–,–,·,?,–,·
CC1(C(=O)NCc2ccc3c(c2)OCO3)CCN1C(=O)CCc1ccc(Cl)cc1Cl (configuration not stated),21µM,–,–,15µM,–,–
O=C(NC1CCCC1)C(c1ccncc1)N(C(=O)Cc1cccs1)c1cccc(F)c1 (configuration not stated),–,–,–,–,·,–
COc1cccc(Oc2cc(NN3CCCCC3)c([N+](=O)[O-])cc2[N+](=O)[O-])c1OC,?,–,–,–,–,-65
Cc1[nH]nc2c1C(c1ccoc1)C(C#N)=C(N)O2 (configuration not stated),–,–,?,–,–,–
N#Cc1cccnc1Oc1ccccc1,–,–,–,–,·,–
O=C(NCCN1CCN(C(=O)c2ccc(F)cc2)CC1)c1ccc(F)cc1,–,–,–,–,–,-79
O=C(C1CC1)N1CCC(c2nc(-c3ccc(S(=O)(=O)N4CCCC4)cc3)no2)CC1,?,–,–,21µM,–,–
Cc1ccn2c(=O)nc(SCC(=O)N3N=C(c4cccs4)CC3c3ccc(F)cc3)nc2c1 (configuration not stated),?,–,–,18µM,–,–
CCOC(=O)c1cc2occc2n1Cc1ccc(F)cc1,–,–,–,–,–,–
O=C1OC(c2ccccc2)=C/C1=C/N1CCOCC1,?,–,–,16µM,–,-55
C#CCN(C[C@@H]1[C@@H](OC(=O)NC2CC2)[C@@H](OC(=O)NC2CC2)CN(C(=O)OC(C)C)N1C(=O)OC(C)C)S(=O)(=O)c1ccc(C)cc1,?,–,–,16µM,–,–
Cc1ccc2cc(CCNS(=O)(=O)c3ccc(Cl)cc3)c(=O)[nH]c2c1C,20.6µM,–,-78.7,23.1µM,·,–
Cc1ccc(S(=O)(=O)N2[C@H](CC(=O)c3ccccc3)OC[C@@H]2C(C)C)cc1,?,–,–,?,–,–
C#CCN(C[C@@H]1[C@@H](OC(=O)Nc2cccs2)[C@@H](OC(=O)Nc2cccs2)Cn2c(=O)ccc(=O)n21)S(=O)(=O)c1ccc(C)cc1,2.9µM,–,-107,3.3µM,–,–
COc1ccc(OC)c(NS(=O)(=O)c2c(C(=O)N3CCCCCC3)c(C)n(C)c2C)c1,–,–,–,–,–,–
Cc1ccccc1C(C)(O)c1cnc(C)n1Cc1ccccc1 (configuration not stated),21µM,–,–,12µM,–,–
Cc1cccc(NC(=O)CN2CCN(C(=O)c3c(C)nn(Cc4ccccc4)c3C)CC2)c1C,–,–,–,–,–,–
CCc1cc(C(=O)N/N=C/c2ccc(OC)cc2)c2ccccc2n1,7.31µM,–,–,3.26µM,·,–

# Screening data (PubChem BioAssay)
